Laboratory results from the supplement of paper PMC11732987, “Enantioselective OTUD7B fragment discovery through chemoproteomics screening and high-throughput optimisation” (Communications Chemistry, 2025).

Columns and labels:
Test in all cases: log2 ratio of Biotin-Ahx-Ub-VS probe labelling (fragment/DMSO); higher = less target engagement (more negative = stronger competition), active = hit call of the paper (q ≤ 0.05, log2 ratio ≤ -1)
Details in all cases: compound concentration: 200 uM; treatment time: 3 h
USP42 = biological target: T1, USP42 (UniProt Q9H9J4)
T1 sequence (whole entry): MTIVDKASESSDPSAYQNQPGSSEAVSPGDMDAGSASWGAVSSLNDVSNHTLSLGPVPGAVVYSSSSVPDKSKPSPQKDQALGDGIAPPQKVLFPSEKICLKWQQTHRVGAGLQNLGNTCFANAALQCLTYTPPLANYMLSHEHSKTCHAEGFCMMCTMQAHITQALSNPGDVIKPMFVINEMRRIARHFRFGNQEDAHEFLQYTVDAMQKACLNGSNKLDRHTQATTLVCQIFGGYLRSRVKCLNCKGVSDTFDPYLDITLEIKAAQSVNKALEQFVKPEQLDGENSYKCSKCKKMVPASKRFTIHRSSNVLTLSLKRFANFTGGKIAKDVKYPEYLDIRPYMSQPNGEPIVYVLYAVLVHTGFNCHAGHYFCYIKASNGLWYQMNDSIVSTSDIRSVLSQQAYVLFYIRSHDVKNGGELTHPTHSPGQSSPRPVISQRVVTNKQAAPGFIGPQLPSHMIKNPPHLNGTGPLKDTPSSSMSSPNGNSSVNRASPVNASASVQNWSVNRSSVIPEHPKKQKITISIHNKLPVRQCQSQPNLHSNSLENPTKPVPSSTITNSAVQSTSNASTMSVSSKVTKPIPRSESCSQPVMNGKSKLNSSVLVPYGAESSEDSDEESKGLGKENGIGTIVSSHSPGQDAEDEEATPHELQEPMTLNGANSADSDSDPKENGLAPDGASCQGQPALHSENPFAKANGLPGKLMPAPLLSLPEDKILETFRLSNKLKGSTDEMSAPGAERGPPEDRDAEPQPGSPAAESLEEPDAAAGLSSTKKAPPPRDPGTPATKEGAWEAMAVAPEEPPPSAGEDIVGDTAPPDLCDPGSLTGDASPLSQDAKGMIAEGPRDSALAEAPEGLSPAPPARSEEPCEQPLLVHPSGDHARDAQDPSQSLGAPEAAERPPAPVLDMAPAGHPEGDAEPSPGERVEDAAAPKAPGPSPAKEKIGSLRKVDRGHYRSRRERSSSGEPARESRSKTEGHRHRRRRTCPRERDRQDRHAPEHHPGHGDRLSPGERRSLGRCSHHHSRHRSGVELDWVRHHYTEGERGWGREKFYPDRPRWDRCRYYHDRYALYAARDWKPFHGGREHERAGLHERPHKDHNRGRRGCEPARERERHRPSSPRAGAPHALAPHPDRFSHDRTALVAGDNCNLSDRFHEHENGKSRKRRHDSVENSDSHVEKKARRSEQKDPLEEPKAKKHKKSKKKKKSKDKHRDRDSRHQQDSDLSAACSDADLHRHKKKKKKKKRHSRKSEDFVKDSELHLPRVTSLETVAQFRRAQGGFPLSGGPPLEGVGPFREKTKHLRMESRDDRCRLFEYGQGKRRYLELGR
In short: (§1)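 HEK293T lysate (495 µg per sample, in Tris/CHAPS/IGEPAL buffer with protease inhibitors) was treated in triplicate with fragment at 200 µM or with DMSO for 3 h. It was then treated with Biotin-Ahx-Ub-VS (0.5 µM final) for 1 h. Labelled DUBs were NeutrAvidin-enriched, digested with LysC and trypsin, and run by diaPASEF LC-MS/MS. Spectronaut label-free quantities were global-median-normalised. Values are average log2 ratios fragment/DMSO by unpaired t-test, using proteins with ≥2 unique peptides.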

USP46 = USP46 (UniProt P62068)
Chain of USP46 (P62068 whole entry): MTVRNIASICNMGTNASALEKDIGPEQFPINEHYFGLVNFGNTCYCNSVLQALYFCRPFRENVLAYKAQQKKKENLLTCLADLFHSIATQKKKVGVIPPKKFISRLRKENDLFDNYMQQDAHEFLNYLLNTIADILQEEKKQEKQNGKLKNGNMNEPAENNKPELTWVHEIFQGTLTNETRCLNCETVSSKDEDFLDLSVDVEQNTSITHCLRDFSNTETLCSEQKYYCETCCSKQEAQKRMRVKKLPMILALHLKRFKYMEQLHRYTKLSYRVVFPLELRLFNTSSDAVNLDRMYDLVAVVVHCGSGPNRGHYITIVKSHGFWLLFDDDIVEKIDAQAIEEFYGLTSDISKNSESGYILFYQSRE
In short: as §1

USP47 = biological target: T2, USP47 (UniProt Q96K76)
T2 sequence (whole entry): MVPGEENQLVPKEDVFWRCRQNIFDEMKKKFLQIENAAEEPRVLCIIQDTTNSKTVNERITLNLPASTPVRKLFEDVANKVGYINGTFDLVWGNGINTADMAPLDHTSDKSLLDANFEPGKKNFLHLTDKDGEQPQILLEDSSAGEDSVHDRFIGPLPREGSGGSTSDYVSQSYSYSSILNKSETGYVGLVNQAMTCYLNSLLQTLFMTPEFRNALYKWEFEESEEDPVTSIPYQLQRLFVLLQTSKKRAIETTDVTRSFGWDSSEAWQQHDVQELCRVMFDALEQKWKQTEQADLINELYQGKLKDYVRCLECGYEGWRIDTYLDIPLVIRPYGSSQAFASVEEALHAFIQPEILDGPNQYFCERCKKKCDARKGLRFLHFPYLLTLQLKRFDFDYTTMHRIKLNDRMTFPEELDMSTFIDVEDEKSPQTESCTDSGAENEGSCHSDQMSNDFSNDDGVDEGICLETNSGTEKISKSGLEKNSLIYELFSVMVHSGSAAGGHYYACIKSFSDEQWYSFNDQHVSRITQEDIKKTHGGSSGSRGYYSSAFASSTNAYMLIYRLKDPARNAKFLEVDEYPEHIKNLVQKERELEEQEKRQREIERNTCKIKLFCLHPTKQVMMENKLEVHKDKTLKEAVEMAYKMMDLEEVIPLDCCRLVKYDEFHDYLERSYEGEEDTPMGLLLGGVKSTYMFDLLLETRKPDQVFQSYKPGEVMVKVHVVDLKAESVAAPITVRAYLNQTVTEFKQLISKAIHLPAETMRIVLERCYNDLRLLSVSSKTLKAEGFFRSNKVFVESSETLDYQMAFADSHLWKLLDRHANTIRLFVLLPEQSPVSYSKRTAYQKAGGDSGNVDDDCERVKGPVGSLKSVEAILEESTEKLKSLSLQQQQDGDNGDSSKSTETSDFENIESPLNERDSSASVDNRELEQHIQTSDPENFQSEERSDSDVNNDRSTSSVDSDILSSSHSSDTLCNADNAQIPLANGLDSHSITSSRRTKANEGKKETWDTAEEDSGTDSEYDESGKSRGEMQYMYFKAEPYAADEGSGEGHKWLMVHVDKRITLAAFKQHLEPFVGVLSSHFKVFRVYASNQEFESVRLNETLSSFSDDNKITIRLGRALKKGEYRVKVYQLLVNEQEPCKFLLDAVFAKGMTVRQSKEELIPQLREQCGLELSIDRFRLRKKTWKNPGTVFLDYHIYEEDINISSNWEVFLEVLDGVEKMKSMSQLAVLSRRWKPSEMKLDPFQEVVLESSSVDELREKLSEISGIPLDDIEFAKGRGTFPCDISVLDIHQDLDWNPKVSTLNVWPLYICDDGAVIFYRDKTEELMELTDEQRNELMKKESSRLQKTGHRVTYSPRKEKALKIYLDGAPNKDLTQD
In short: as §1

USP48 = biological target: T3, USP48 (UniProt Q86UV5)
T3 sequence (whole entry): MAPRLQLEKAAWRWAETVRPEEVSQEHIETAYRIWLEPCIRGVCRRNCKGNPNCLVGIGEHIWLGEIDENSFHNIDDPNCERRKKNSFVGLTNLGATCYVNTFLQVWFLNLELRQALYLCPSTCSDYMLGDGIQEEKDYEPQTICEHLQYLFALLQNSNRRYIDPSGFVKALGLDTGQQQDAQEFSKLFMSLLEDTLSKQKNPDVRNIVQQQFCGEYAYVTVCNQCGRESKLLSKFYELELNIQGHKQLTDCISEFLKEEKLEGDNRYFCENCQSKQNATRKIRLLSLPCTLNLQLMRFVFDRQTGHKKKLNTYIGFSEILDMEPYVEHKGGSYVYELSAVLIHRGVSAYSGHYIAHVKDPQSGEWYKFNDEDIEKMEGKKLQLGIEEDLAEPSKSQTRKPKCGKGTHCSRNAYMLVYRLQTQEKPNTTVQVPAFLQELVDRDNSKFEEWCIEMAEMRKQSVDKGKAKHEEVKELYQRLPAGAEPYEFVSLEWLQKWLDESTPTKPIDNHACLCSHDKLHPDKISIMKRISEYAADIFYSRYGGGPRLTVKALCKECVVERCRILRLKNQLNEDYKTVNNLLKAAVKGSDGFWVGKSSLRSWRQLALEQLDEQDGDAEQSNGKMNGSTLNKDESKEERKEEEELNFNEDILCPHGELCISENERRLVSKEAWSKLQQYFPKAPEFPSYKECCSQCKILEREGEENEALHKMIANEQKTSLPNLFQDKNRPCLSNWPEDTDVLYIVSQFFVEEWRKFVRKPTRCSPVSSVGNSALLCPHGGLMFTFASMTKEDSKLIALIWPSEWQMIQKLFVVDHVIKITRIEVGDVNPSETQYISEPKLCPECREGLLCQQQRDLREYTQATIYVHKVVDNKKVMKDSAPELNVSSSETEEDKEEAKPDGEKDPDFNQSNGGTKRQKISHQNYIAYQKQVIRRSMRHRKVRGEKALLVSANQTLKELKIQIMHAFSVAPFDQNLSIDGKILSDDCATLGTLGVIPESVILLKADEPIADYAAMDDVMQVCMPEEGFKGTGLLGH
In short: as §1

USP5 = biological target: T4, USP5 (UniProt P45974)
T4 sequence (whole entry): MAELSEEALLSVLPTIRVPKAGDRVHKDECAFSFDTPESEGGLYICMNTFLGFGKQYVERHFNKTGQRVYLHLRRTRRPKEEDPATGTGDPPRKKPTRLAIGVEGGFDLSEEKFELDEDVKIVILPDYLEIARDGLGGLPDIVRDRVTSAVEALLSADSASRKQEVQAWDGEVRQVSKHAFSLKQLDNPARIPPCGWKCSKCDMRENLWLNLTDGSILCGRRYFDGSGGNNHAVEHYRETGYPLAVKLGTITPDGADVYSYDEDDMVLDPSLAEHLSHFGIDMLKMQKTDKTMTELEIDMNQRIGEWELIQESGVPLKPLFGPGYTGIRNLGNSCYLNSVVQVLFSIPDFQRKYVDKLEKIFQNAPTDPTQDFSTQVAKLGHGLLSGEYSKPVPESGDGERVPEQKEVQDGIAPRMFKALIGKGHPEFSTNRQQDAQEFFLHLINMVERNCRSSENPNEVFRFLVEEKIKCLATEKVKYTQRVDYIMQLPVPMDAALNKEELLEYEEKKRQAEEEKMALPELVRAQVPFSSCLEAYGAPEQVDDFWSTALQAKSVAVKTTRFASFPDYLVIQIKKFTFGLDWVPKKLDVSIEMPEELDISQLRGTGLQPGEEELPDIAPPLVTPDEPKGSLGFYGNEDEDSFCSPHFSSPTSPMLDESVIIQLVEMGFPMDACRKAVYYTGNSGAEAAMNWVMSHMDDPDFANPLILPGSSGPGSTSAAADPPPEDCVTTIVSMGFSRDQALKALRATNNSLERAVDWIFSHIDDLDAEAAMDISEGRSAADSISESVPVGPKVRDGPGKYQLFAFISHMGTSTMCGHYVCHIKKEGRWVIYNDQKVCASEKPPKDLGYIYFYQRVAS
In short: as §1

USP54 = USP54 (UniProt Q70EL1)
Chain of USP54 (Q70EL1 whole entry): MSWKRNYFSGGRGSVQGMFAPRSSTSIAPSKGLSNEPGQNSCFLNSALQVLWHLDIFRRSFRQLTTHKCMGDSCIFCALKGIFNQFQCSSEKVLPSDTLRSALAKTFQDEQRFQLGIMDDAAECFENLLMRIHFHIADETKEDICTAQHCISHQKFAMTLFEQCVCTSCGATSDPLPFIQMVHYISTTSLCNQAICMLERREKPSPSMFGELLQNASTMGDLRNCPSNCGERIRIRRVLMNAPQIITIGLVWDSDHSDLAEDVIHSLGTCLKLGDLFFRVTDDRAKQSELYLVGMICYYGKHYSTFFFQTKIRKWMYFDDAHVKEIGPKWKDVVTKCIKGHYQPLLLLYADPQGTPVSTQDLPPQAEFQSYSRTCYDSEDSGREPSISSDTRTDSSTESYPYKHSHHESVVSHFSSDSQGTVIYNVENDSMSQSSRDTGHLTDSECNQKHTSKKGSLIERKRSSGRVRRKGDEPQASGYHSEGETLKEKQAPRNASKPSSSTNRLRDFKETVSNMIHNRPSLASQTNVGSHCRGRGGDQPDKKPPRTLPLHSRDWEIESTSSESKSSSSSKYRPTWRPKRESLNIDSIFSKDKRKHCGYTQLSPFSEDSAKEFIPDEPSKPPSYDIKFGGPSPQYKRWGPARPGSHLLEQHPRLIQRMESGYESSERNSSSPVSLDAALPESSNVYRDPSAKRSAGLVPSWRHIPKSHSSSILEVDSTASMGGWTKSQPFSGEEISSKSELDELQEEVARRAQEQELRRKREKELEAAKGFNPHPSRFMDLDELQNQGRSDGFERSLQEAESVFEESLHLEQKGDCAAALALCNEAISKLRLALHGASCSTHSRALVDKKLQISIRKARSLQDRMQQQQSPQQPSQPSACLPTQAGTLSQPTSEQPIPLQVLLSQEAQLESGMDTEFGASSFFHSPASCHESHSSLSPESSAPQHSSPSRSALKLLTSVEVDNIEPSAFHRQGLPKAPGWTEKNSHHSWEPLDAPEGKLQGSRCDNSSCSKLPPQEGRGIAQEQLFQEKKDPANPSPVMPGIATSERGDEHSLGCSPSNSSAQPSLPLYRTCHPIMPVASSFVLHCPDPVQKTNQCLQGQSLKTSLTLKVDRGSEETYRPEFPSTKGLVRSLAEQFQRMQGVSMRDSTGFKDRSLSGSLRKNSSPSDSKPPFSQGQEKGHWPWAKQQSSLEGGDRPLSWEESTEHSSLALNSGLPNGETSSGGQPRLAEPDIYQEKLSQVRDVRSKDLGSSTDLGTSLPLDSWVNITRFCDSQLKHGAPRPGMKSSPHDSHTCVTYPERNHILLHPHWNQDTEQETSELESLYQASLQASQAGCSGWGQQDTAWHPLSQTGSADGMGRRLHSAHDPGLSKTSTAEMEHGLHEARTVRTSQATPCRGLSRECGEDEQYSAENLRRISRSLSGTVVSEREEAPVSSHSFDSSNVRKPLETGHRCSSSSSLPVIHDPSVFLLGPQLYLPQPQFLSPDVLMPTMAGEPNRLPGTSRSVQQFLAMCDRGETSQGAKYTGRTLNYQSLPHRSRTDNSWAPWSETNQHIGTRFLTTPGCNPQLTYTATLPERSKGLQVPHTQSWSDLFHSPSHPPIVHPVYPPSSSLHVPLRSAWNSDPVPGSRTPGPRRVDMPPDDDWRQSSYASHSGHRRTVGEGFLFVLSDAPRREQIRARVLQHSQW
In short: as §1

USP7 = USP7 (UniProt Q93009)
Chain of USP7 (Q93009 whole entry, looked up): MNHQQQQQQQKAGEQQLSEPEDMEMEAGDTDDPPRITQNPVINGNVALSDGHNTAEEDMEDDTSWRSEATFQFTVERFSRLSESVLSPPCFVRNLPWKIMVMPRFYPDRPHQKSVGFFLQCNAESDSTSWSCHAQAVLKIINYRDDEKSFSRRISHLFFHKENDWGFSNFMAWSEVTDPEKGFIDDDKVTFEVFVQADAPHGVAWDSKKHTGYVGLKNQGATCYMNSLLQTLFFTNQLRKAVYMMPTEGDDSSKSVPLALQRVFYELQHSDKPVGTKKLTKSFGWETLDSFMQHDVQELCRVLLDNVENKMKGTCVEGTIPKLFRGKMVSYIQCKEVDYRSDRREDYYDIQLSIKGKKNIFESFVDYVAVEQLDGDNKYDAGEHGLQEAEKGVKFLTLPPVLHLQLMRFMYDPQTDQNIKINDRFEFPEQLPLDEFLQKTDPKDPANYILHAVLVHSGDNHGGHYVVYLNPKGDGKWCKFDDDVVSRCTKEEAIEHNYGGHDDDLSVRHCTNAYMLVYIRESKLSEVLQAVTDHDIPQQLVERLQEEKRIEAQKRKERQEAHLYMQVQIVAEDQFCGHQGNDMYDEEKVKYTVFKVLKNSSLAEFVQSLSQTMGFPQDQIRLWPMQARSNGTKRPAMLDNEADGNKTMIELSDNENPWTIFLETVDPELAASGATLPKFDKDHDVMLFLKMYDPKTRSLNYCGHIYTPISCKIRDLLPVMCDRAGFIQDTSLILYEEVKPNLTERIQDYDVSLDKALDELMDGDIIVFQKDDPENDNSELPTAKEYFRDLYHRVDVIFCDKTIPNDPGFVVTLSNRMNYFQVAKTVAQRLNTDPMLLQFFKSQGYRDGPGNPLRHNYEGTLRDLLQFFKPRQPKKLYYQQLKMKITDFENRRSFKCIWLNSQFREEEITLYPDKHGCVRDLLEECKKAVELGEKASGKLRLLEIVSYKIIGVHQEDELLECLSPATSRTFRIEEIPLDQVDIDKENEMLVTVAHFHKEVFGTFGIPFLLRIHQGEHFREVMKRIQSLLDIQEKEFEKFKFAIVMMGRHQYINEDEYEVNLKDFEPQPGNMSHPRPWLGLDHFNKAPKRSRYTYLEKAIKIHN
In short: as §1

USP8 = biological target: T5, USP8 (UniProt P40818)
T5 sequence (whole entry): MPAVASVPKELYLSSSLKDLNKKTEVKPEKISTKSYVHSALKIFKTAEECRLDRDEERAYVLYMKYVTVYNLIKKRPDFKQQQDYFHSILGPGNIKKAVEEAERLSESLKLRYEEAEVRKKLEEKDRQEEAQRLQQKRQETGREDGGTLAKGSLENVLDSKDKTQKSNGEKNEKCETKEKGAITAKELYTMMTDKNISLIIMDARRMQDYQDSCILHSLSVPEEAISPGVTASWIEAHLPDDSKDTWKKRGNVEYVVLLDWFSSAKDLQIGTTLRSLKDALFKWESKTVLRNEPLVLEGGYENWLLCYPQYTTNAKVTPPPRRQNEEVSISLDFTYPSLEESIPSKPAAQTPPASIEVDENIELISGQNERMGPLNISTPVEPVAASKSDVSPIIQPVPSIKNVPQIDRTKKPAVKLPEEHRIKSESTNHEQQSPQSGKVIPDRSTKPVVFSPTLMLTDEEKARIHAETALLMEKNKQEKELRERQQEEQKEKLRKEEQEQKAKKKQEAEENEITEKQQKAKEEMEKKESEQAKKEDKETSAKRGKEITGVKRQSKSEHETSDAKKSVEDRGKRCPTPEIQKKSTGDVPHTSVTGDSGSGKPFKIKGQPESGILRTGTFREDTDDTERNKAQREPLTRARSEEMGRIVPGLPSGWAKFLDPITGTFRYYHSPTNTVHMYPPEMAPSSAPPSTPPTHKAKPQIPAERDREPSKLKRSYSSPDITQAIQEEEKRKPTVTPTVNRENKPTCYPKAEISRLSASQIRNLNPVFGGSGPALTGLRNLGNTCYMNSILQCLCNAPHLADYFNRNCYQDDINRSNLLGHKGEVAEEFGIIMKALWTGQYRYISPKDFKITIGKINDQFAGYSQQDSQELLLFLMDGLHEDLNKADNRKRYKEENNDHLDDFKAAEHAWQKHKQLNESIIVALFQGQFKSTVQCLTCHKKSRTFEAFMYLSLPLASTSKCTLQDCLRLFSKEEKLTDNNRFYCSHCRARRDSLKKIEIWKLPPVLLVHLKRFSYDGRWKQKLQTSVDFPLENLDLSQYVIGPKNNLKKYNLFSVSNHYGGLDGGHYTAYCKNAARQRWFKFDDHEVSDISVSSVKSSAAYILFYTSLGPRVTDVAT
In short: as §1

USP9X = USP9X (UniProt Q93008)
In short: as §1

UniProt O00487 = biological target: UniProt O00487
Chain of UniProt O00487 (O00487 whole entry): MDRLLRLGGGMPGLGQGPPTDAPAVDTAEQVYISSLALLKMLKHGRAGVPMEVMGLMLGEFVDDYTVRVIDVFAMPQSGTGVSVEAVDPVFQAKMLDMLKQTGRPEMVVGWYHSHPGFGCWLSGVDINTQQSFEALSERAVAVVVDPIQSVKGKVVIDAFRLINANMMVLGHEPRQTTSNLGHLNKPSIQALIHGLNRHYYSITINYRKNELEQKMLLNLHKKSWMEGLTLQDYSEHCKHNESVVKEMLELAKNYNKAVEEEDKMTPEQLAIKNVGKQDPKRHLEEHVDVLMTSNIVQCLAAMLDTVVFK
In short: as §1

Measured: log2 ratio of Biotin-Ahx-Ub-VS probe labelling

CN(CCC(O)c1ccc(Br)cc1)C(=O)CCl (stereo not given)
inactive: USP42 0.556 | USP46 -0.218 | USP47 -0.526 | USP48 -0.691 | USP5 -0.00644 | USP54 0.00894 | USP7 -0.612 | USP8 -0.072 | USP9X -0.275 | UniProt O00487 -0.00696
